This passage reports growth results from PubChem BioAssay (NCI).

Holding throughout (experiment): NCI-60 one-dose screen, 48 h (100 = growth as untreated, 0 = no growth, -100 = all killed)
Details in all cases: 10 µM unless noted

For assay [1], the system named is HCT-15 colon.
The subject of assay [2] is HT29 colon.
Assay [3] concerns U251 CNS.
The test system of assay [4] is PC-3 prostate.
For assay [5], the system named is SK-MEL-5 melanoma.
The subject of assay [6] is LOX IMVI melanoma.
In assay [7] the test system is SK-MEL-28 melanoma.
Assay [8] concerns SN12C renal.
Assay [9] concerns UO-31 renal.
The test system of assay [10] is ACHN renal.
For assay [11], the system named is CAKI-1 renal.
Assay [12] deals with MOLT-4 leukemia.
Assay [13] concerns SNB-19 CNS.
In assay [14] the test system is UACC-62 melanoma.
Assay [15] concerns EKVX NSCLC.
The test system of assay [16] is A498 renal.
Assay [17] deals with CCRF-CEM leukemia.
The subject of assay [18] is SK-MEL-2 melanoma.
Assay [19] concerns TK-10 renal.

This is part of a sample that, as a whole, favours compounds with a hit. Of some 83,000 tested, about 20% had one in any assay.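 Assay: single dose, 48 h. Readout: percent growth (0 = no net growth; negative = cell death). Active: <10.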 Values without a mark were called inactive. Active and inactive are the calls of the source.

Turning to `Oc1cccc(Nc2nc(-c3ccccn3)cs2)c1`, the growth in assay [1] was 78.3%; in assay [2], 112%; in [3], 101%; in [4], 94.5%; in assay [5], 91.1%; in assay [6] it was 93.9%. The growth was 111% in [7]; 97.8% in [8]; 73.1% in [9]; 102% in [10]; 111% in assay [11]; 85.2% in assay [12].
As for `O=C1N/C(=C\c2ccccc2)c2ncccc21`, the growth is 101% in [1]; 113% in assay [2]; 104% in [13]; 104% in assay [3]; 105% in [5]; 102% in assay [14]. Besides, the growth in [6] was 99.2%; in assay [7], 119%; in assay [15], 93.1%; in assay [8], 100%; in assay [9], 69%; in assay [10] it was 103%. Further, the growth is 93.6% in assay [11], 123% in assay [16], 97.7% in [17] and 80.7% in [12].
For `O=C1c2ccccc2C(=O)c2c(Nc3ccc(CCO)cc3)ccc(O)c21`, the growth was 61.7% in [1]; 57.4% in assay [2]; 84.8% in assay [13]; 74.2% in assay [3]; 86.7% in assay [5]; 74.9% in assay [14]. The growth was 51.6% in [6]; 44.8% in assay [7]; 103% in assay [18]; 45% in assay [15]; 85.5% in [8]; 47.4% in assay [9]. Besides, the growth in assay [19] is 100%; in assay [10], 64.4%; in assay [11], -4.04% (active); in assay [16], 51.5%; in assay [17], 39.8%; in assay [12], 35.9%.
With `C[C@@H](Oc1cc(-c2cnn(C3CC4(CCCNC4)C3)c2)cnc1N)c1c(Cl)ccc(F)c1Cl` (stereo partly specified), the growth is 16.2% in assay [1]; -47.7% (active) in assay [2]; 72.3% in assay [13]; 29.5% in assay [3]; 15.6% in assay [4]; 14.3% in assay [14]. In addition, the growth is -73% (active) in [6]; -67.2% (active) in [7]; 21.7% in [8]; 29.7% in assay [9]; 29.5% in [10]; 56.6% in [11]. The values for the growth in [16], in assay [17] and in assay [12] were -10.4% (active), -6.75% (active) and -7.46% (active), respectively.
As for `O/N=C/c1cccs1`, the growth in assay [1] was 98.4%; in assay [2], 107%; in [13], 107%; in [4], 101%; in assay [5], 103%; in assay [14], 119%. The growth in assay [6] is 107%; in [7] it was 112%; in assay [18], 116%; in [8], 106%; in [9], 89.1%; in [19], 118%. The growth is 97% in assay [10]; 91.7% in [11]; 102% in [16]; 101% in assay [17]; 85.5% in assay [12].
On to `O=C1NC(=O)C2(CCCC2C(=O)O)N1` (stereo unspecified), for which the growth was 99.1% in assay [1]; 108% in [2]; 96.7% in [3]; 92.6% in assay [4]; 110% in [5]; 103% in [14]. Moreover, the growth is 91.1% in assay [6]; 110% in [7]; 94.2% in assay [15]; 99.6% in assay [8]; 96.5% in assay [9]; 106% in assay [19]. Further, the growth is 99.5% in assay [10]; 102% in assay [11]; 115% in assay [16]; 91.8% in [17]; 101% in assay [12].
For the molecule `C=C(C)COC(=O)c1ccccc1C(=O)OCC1(C)CO1` (stereo unspecified), the growth was 107% in [1]; 107% in assay [2]; 102% in assay [3]; 104% in assay [4]; 105% in assay [5]; 92.8% in assay [14]. Besides, the growth in [6] was 84.5%; in [7], 117%; in assay [18], 97.5%; in assay [15], 103%; in [19], 102%; in assay [10], 105%. Besides, the growth in assay [11] was 96.6%; in assay [16] it was 108%; in assay [17], 97.2%; in assay [12], 99.7%.
